These results are taken from PubChem BioAssay (Tox21).

Records with an inconclusive call do not appear. A number with no mark means an inactive call. The source made the active and inactive calls. Unless noted, calls follow the shape of the dose curve; as a rule, active = well fitted curve in the direction sought with a large enough effect in the repeat runs; inconclusive = weak or mixed curves; inactive = no such curve, though single readings can be large; an effect the other way counts as inactive or inconclusive.

Test [1] in a line: qHTS assay to identify small molecule antagonists of the thyroid receptor (TR) signaling pathway - cell viability counter screen (AID 743064). Also: nearly all actives have a fitted effect of over 50% in size. The essentials:
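CellTiter-Fluor readout, 30 min at 37 °C/5% CO2, following 23.5 h incubation of GH3.TRE-Luc cells with test compound and 1 nM T3 (final).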
In general terms: qHTS replaces the single test concentration by a dilution series.

Test [2] in a line: qHTS assay to identify small molecule antagonists of the thyroid receptor (TR) signaling pathway (AID 743065). Also: series mostly up to about 70 µM; nearly all actives have a fitted effect of over 55% in size. In a few lines:
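GH3.TRE-Luc rat pituitary cells carrying two TR response elements driving luciferase were plated for 4 h, given compound plus 1 nM T3 (final), and incubated 23.5 h at 37 C. ONE-Glo luminescence measured reporter inhibition; CellTiter-Fluor fluorescence tracked cytotoxicity.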

Test [3] concerns thyroid hormone receptor (rat, GH3 cells). Kind of test: qHTS assay to identify small molecule agonists of the thyroid receptor (TR) signaling pathway (AID 743066; calls by dose curve).
Test [4] addresses Estrogen receptor (Homo sapiens) (UniProt P03372). Kind of test: qHTS assay to identify small molecule antagonists of the estrogen receptor alpha (ER-alpha) signaling pathway (AID 743069; active = well fitted curve in the direction sought with a large enough effect in the signal ratio in the repeat runs, not every such curve was filed as active; the % refers to the signal ratio). In a few lines: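 Estradiol-stimulated ER-alpha-UAS-bla HEK293 cells, 18 hr compound exposure at 37C. LiveBLAzer B/G substrate, 2 hr RT, fluorescence read.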
Test [5] can be described thus: qHTS assay to identify small molecule antagonists of the estrogen receptor alpha (ER-alpha) signaling pathway - cell viability counter screen (AID 743074; calls by dose curve;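 also: HEK293 cells carrying ER-alpha-UAS-bla reporter stimulated with 17beta-estradiol; nearly all actives have a fitted effect of over 45% in size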).
The target in test [6] is Estrogen receptor (Homo sapiens) (UniProt P03372). The test is described as follows: qHTS assay to identify small molecule agonists of the estrogen receptor alpha (ER-alpha) signaling pathway (AID 743075; calls by dose curve;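 also: HEK293 GripTite cells with ER-alpha and UAS-driven beta-lactamase reporter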).
The target is the same in test [7]. Kind of test: qHTS assay to identify small molecule agonists of the estrogen receptor alpha (ER-alpha) signaling pathway using the BG1 cell line (AID 743079). Also: nearly all actives have a fitted effect of over 20% in size. Also: potency is read from the fitted curve at half-maximal effect.
Test [8] is described as follows: qHTS assay to identify small molecule antagonists of the estrogen receptor alpha (ER-alpha) signaling pathway using the BG1 cell line (AID 743080; calls by dose curve;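 also: BG1 cells stimulated with 17beta-estradiol alongside compound; series mostly up to about 70 µM; nearly all actives have a fitted effect of over 25% in size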). In a few lines: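 Seeding, 24 h rest, compound transfer from DMSO, 17beta-estradiol addition, 21.5 h incubation, CellTiter-Fluor (30 min, 37 C), then ONE-Glo (30 min, room temperature): this sequence was run on BG1-Luc-4E2 reporter cells.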

Test [9] is described as follows: qHTS assay to identify small molecule antagonists of the estrogen receptor alpha (ER-alpha) signaling pathway using the BG1 cell line - cell viability counter screen (AID 743081).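 Also: compound given together with 17beta-estradiol as the ER stimulus; series mostly up to about 70 µM; nearly all actives have a fitted effect of over 45% in size.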
The target of another test is Aromatase (Homo sapiens) (UniProt P11511). The test is described as follows: qHTS assay to identify aromatase inhibitors (AID 743083). Also: series mostly up to about 70 µM; nearly all actives have a fitted effect of over 55% in size.
A short description of test [10]: qHTS assay to identify aromatase inhibitors - cell viability counter screen (AID 743084).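 Also: cells stimulated with testosterone during compound exposure; nearly all actives have a fitted effect of over 55% in size.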
Test [11] addresses Aryl hydrocarbon receptor (Homo sapiens) (UniProt P35869). Kind of test: qHTS assay to identify small molecule that activate the aryl hydrocarbon receptor (AhR) signaling pathway (AID 743085).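 Also: HG2L7.5c1 human HepG2 liver cells with stably integrated DRE-driven firefly reporter; series mostly up to about 70 µM; nearly all actives have a fitted effect of over 15% in size.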 In a few lines:
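Stably transfected human liver carcinoma cells (HG2L7.5c1; 20 DRE-firefly luciferase) were incubated 5 h, dosed, and kept 24 h at 37C. Agonism was scored from increased luciferase luminescence.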

Test [12] can be described thus: qHTS assay to identify small molecule that activate the aryl hydrocarbon receptor (AhR) signaling pathway - cell viability counter screen (AID 743086).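 Also: HepG2 liver cells carrying the AhR DRE luciferase reporter; series mostly up to about 70 µM; nearly all actives have a fitted effect of over 45% in size.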 In a few lines: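 HepG2-AhR-luc (HG2L7.5c1) cells, 4000/well, were preincubated 5 h at 37C, exposed to compound in qHTS format for 24 hr at 37C, then given CellTiter-Fluor for 30 min; viability was read as fluorescence in the reporter wells.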

Test [13] deals with Peroxisome proliferator-activated receptor gamma (Homo sapiens) (UniProt P37231). The test is described as follows: qHTS assay to identify small molecule antagonists of the peroxisome proliferator-activated receptor gamma (PPARg) signaling pathway (AID 743191; calls by dose curve; also: series mostly up to about 63 µM; nearly all actives have a fitted effect of over 30% in size). In a few lines:
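GeneBLAzer PPARg UAS-bla HEK293H cells carrying a UAS-driven beta-lactamase reporter were plated at 3000 cells/well, preincubated 5 h at 37C, then given compound for 17 h at 37C; LiveBLAzer B/G FRET substrate was read after 1 h at room temperature.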

A short description of test [14]: qHTS assay for small molecule agonists of the antioxidant response element (ARE) signaling pathway (AID 743202; active = well fitted activation curve with a large enough effect in the signal ratio in the repeat runs, not every such curve was filed as active; the % refers to the signal ratio; also: potency is read from the fitted curve at half-maximal effect). In a few lines: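 Compounds delivered in DMSO to ARE-bla HepG2 cells (2,000 cells/well, pre-incubated 5 h) and left 16 h at 37 C. LiveBLAzer B/G FRET substrate then added for 2 h at RT before fluorescence reading.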
Test [15] in a line: qHTS assay for small molecule agonists of the antioxidant response element (ARE) signaling pathway - cell viability counter screen (AID 743203; calls by dose curve; also: nearly all actives have a fitted effect of over 55% in size). In a few lines: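 Seeded at 2,000 cells/well, ARE-bla HepG2 cells were incubated 5 hrs before compound addition. After 16 hrs of treatment at 37C with 5% CO2, CellTiter-Glo reagent was added and luminescence read 30 min later.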
A short description of test [16]: qHTS assay for small molecule activators of the heat shock response signaling pathway - cell viability counter screen (AID 743209). Also: nearly all actives have a fitted effect of over 50% in size. The essentials:
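First, HSE-bla HeLa cells were seeded at 1500 cells/well and kept overnight at 37 C. Next, compounds were pinned in and incubated 5 h. After the FRET substrate step, CellTiter-Glo was added and luminescence read 30 min later.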

Test [17] can be described thus: qHTS assay for small molecule activators of the heat shock response signaling pathway (AID 743210; active = well fitted activation curve with a large enough effect in the signal ratio in the repeat runs, with a control signal flat, not every such curve was filed as active; the % refers to the signal ratio;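 also: HeLa cells with beta-lactamase reporter driven by heat shock elements; series mostly up to about 63 µM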). The essentials:
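Reporter gene assay: HeLa cells stably bearing an HSE-bla construct, compound treatment 5 h at 37 C, LiveBLAzer substrate 2.5 h at RT, fluorescence intensity.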

In test [18] the target is Peroxisome proliferator-activated receptor gamma (Homo sapiens) (UniProt P37231). The test is described as follows: qHTS assay to identify small molecule agonists of the peroxisome proliferator-activated receptor gamma (PPARg) signaling pathway (AID 743094; active = well fitted activation curve with a large enough effect in the signal ratio in the repeat runs, not every such curve was filed as active; the % refers to the signal ratio). In a few lines:
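Quantitative HTS agonist mode: stable HEK293H line with UAS-beta-lactamase reporter under PPARg control, 17 h compound exposure at 37C, fluorescence after 1 h FRET substrate loading at room temperature.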

Test [19] is described as follows: qHTS assay to identify small molecule antagonists of the peroxisome proliferator-activated receptor gamma (PPARg) signaling pathway - cell viability counter screen (AID 743194). Also: nearly all actives have a fitted effect of over 55% in size. In a few lines: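 PPARg-UAS-bla HEK293H cells were plated, rested 5 h at 37 C, then treated with compounds plus rosiglitazone (50 nM final) for 17 h at 37 C; viability was then read by CellTiter-Glo luminescence after 30 min at room temperature.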
% is scaled to controls: 0 for no effect and ±100 for the full control effect.

Chain of Aromatase (Homo sapiens) (P11511 whole entry, looked up): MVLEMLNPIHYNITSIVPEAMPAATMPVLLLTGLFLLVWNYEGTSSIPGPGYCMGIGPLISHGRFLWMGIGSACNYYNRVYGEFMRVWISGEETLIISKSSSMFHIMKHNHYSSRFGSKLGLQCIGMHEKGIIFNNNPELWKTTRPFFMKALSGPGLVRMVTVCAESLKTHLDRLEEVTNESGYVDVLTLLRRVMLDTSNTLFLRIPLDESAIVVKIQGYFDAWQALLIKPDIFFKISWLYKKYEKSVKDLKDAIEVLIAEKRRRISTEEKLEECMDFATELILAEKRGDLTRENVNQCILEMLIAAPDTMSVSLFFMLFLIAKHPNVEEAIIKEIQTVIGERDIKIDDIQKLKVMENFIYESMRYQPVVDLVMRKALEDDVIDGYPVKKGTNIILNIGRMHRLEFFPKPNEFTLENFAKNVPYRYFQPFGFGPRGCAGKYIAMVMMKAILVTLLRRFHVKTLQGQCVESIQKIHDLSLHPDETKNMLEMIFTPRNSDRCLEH
Chain of Peroxisome proliferator-activated receptor gamma (Homo sapiens) (P37231 whole entry, looked up): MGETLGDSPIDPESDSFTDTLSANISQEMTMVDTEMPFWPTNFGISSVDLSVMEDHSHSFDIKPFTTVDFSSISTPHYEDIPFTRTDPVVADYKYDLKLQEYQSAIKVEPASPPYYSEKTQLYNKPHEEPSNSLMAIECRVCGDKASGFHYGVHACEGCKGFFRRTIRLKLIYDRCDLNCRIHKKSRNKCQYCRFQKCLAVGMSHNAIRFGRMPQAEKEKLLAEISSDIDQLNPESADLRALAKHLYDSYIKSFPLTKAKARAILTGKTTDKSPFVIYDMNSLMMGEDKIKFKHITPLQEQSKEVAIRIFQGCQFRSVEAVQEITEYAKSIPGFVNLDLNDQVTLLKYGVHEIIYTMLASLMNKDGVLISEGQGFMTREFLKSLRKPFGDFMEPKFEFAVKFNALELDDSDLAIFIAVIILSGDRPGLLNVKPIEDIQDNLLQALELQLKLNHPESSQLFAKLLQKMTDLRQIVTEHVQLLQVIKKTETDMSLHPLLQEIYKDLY
Chain of Aryl hydrocarbon receptor (Homo sapiens) (P35869 whole entry, looked up): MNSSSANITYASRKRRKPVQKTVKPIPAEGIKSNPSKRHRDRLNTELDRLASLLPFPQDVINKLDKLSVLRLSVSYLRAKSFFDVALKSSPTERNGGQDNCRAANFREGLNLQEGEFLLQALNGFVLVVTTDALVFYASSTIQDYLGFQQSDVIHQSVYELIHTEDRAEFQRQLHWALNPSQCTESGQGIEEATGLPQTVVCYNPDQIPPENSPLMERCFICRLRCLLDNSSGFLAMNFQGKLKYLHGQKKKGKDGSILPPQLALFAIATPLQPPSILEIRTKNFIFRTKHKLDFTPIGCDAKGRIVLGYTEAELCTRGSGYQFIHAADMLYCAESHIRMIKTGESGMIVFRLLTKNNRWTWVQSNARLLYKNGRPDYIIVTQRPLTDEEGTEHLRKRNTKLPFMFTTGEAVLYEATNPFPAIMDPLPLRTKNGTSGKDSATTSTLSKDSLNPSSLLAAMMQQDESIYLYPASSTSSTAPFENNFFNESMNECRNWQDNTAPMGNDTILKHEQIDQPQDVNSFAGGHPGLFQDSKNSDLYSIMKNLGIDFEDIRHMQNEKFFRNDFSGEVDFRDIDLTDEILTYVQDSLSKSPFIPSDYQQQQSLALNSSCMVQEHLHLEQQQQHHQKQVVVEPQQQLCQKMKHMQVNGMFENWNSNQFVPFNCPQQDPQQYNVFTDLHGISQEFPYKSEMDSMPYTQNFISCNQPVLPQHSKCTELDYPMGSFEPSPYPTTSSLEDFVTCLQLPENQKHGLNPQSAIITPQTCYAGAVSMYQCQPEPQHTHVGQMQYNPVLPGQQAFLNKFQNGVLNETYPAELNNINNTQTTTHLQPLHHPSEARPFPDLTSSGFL
Chain of Estrogen receptor (Homo sapiens) (P03372 whole entry, looked up): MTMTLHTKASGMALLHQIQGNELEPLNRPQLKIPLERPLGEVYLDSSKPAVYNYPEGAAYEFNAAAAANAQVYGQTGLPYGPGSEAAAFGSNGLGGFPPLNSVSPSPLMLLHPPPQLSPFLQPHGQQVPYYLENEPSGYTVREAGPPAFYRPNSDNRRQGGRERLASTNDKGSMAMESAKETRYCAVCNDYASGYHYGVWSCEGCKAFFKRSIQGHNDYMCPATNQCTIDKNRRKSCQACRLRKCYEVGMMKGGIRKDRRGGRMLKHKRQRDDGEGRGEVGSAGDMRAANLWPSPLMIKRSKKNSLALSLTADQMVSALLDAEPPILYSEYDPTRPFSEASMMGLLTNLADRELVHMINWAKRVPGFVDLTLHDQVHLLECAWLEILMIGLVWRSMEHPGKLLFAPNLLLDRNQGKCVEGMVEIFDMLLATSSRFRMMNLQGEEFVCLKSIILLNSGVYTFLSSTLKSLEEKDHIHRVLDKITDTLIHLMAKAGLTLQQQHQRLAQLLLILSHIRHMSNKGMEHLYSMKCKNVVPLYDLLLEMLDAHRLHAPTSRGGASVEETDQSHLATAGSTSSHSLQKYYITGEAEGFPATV

For the molecule `O=C(O)C(=O)Cc1ccccc1`, the Potency result (in test [1]; in test [2]; in test [7]; in test [8]; with Aromatase (Homo sapiens); in test [10]) was “inactive” in each case. The Potency result in [11], in [12] and in test [13] was “inactive” in each case. Also, the result in test [3], in test [4], in [5], in test [6], in test [9] and in test [15] was inactive. Besides, the molecule was called inactive in [16] and in test [17]. Further, the Potency in test [14] is 27.3 µM (active).
As for `CCOC(=O)c1ccc(OC(=O)CCCCCN=C(N)N)cc1`, the Potency entry (in test [1]; in test [2]; in test [8]; with Aromatase (Homo sapiens); in test [10]; in test [11]) was “inactive” each time. Also, the Potency entry in [12], in test [13] and in test [14] was “inactive” in each case. The molecule was called inactive in [3], in [4], in test [5], in test [6], in test [9] and in [18]. The result in test [16] and in test [17] was inactive. The Potency in [7] is 14.3 µM (active).
On to `CC(C)C(=O)OCCc1ccccc1`, for which the Potency result (in [1]; in test [2]; in test [7]; in test [8]; with Aromatase (Homo sapiens); in test [10]) was “inactive” in each case. In addition, the Potency result in test [11], in [12], in test [13] and in [14] was “inactive” throughout. Besides, the result in test [3], in [4], in [5], in test [6], in test [9] and in test [18] was inactive. The molecule was called inactive in test [19], in [15] and in test [16].
`O=C(CS(=O)Cc1ccco1)NC/C=C\COc1cc(CN2CCCCC2)ccn1` (configuration not stated): the Potency entry (in test [1]; in [2]; in [7]; in [8]; with Aromatase (Homo sapiens); in test [10]) was “inactive” in each case. Besides, the Potency result in test [11], in test [12], in [13] and in test [14] was “inactive” each time. In addition, the outcome in test [3], in test [4], in test [5], in test [6], in [9] and in [18] was inactive. Also, the molecule was called inactive in test [19], in [15], in test [16] and in test [17].
As to `O=S(O)(O)=S`, the activity change, negative = cytotoxic in [1] was 0% [at 8.44 µM]. In addition, the activity, negative = inhibition in test [2] was -1.88% [at 8.44 µM]; in test [4], 6.18% [at 6.71 µM]; with Aromatase (Homo sapiens), 5.06% [at 8.47 µM]. For the same molecule, the activation in test [3] is -0.901% [at 8.08 µM]; in [6] it was -2.02% [at 6.71 µM]; in test [7] it was 6.37% [at 8.47 µM]; in test [11], -4.49% [at 8.47 µM]; in [18], 0.645% [at 7.08 µM]; in test [14], -7.19% [at 8.36 µM]. The activity, negative = cytotoxicity in test [5] was -12.1% [at 6.72 µM]. In addition, the activity change, negative = inhibition in test [8] was -6.18% [at 8.47 µM]. Besides, the activity change, negative = cytotoxicity in [9] was -1.7% [at 8.47 µM]; in test [10] it was 0.159% [at 8.47 µM]; in test [16], 5.21% [at 5.95 µM]. Also, the viability change, negative = cytotoxic is -5.98% [at 8.47 µM] in [12] and 2.86% [at 8.36 µM] in [15]. The ratio activity, negative = inhibition in test [13] is 10.9% [at 5.95 µM].
As for `CCN(C)C(=O)Oc1cccc([C@H](C)N(C)C)c1`, the Potency result (in [1]; in test [2]; in [7]; in [8]; with Aromatase (Homo sapiens); in test [10]) was “inactive” throughout. The Potency entry in [11], in test [12], in test [13] and in [14] was “inactive” each time. Also, the molecule was called inactive in test [3], in test [4], in [5], in test [6], in test [9] and in [18]. In addition, the molecule was classed as inactive in [19], in [16] and in test [17].
For the molecule `C=C(C)C(=O)OCC(C)(C)COC(=O)C(=C)C`, the Potency entry (in test [1]; in test [2]; in test [7]; in test [8]; with Aromatase (Homo sapiens); in test [10]) was “inactive” in each case. Also, the Potency entry in [11], in test [12], in [13] and in [14] was “inactive” in each case. In addition, the molecule was classed as inactive in test [3], in test [4], in [5], in test [6], in test [9] and in test [18]. In addition, the molecule was classed as inactive in test [19], in test [15], in test [16] and in test [17].
